Measurements published in PubChem BioAssay (EPA / NIEHS).
Records with an inconclusive call do not appear. Some compounds were tested as several samples or in several runs, with calls that do not always agree. Calls of active or inactive are those of the source. Rule for the calls, unless noted: active = hit-call score of the fitted dose curve at least 0.9, where 1 is the maximum; inconclusive = response in the unintended direction; inactive = score below 0.9.

Legend:
[1] = ATG_NRF2_ARE_CIS: Attagene CIS-FACTORIAL HepG2 Assay for human Nuclear Factor Erythroid 2 Related Factor 2 (NFR2) response to Antioxidant Response Elements (ARE) (AID 2282992; active = hit-call score of the fitted dose curve at least 0.9, where 1 is the maximum; inactive = score below 0.9;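 for AC50: reporter mRNA level measured by RT-PCR and capillary electrophoresis fluorescence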); conditions: HepG2 Attagene ARE/NRF2 reporter, transcription factor activity; actives raise or lower the signal
Method in brief: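 Multiplexed reporter mRNA profiling in HepG2 after a 24 h chemical exposure. Curves fitted in both directions relative to DMSO negative control.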

[2] = ATG_Oct_MLP_CIS: Attagene CIS-FACTORIAL HepG2 Assay for human Octamer-Binding Transcription Factor (Oct) (AID 2282993; active = hit-call score of the fitted dose curve at least 0.9, where 1 is the maximum; inactive = score below 0.9); conditions: HepG2 Attagene cis-factorial Oct reporter, mRNA; actives raise or lower the signal
Method in brief: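 After 24 h compound exposure, transfected HepG2 cells were lysed for total RNA; reporter-specific cDNA was PCR-amplified, fluorescently labelled and sized by capillary electrophoresis. Bidirectional curve fitting used DMSO as baseline.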

[3] = target: Cellular tumor antigen p53 (Homo sapiens) (UniProt P04637); experiment: ATG_p53_CIS: Attagene CIS-FACTORIAL HepG2 Assay for human p53 Transcription Factor (AID 2282994; active = hit-call score of the fitted dose curve at least 0.9, where 1 is the maximum; inactive = score below 0.9); conditions: HepG2 p53 cis-element reporter, Attagene mRNA; actives raise or lower the signal
Sequence of Cellular tumor antigen p53 (Homo sapiens) (P04637 whole entry, looked up): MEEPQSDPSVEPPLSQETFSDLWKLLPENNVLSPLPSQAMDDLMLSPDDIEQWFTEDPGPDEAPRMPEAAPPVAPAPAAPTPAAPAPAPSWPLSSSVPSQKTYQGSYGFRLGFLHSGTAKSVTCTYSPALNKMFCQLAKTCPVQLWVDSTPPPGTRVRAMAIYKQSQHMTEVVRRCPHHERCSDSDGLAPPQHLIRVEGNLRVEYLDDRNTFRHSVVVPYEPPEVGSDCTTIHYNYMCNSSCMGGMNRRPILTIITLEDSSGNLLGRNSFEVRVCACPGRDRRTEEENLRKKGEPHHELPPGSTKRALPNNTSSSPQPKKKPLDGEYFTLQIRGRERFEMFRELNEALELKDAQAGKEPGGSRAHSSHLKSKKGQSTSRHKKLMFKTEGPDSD
Method in brief: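 Multiplexed reporter mRNA assay in human HepG2 liver cells; cis-regulated units report endogenous factor activity. Values come from bidirectional curve fitting against DMSO negative control after 24 h treatment.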

[4] = target: human Peroxisome Proliferator-activated Receptor alpha (PPARa), PPARA (gene 5465) (UniProt Q07869); experiment: ATG_PPARa_TRANS: Attagene TRANS-FACTORIAL HepG2 Assay for human Peroxisome Proliferator-activated Receptor alpha (PPARa) (AID 2283001);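 for AC50: potency for gain of reporter signal over DMSO so agonist or activator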
Sequence of human Peroxisome Proliferator-activated Receptor alpha (PPARa), PPARA (gene 5465) (Q07869 whole entry, looked up, the tested form may be a part): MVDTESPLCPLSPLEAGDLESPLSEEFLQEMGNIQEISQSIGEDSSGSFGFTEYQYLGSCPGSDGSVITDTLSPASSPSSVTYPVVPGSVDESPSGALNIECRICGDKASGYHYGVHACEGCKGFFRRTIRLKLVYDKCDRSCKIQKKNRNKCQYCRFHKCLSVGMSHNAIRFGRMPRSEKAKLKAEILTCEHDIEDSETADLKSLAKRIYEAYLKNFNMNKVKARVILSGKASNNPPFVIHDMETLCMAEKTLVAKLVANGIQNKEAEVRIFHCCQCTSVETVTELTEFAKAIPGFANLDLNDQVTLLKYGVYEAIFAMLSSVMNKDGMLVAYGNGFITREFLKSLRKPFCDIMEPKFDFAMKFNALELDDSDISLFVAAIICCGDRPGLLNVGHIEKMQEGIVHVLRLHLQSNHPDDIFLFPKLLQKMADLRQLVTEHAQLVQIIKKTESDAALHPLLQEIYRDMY
Method in brief: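 HepG2 cells transiently transfected with multiplexed GAL4-UAS reporters driven by exogenous chimeric NR-Gal4 proteins; reporter mRNA measured after 24 h dosing. Read-out by RT-PCR, 6-FAM labelling, HpaI digestion and capillary electrophoresis; gain of signal versus DMSO.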

[5] = target: Peroxisome proliferator-activated receptor gamma (Homo sapiens) (UniProt P37231); experiment: ATG_PPARg_TRANS: Attagene TRANS-FACTORIAL HepG2 Assay for human Peroxisome Proliferator-activated Receptor-gamma (PPARg) (AID 2283007)
Sequence of Peroxisome proliferator-activated receptor gamma (Homo sapiens) (P37231 whole entry, looked up, the tested form may be a part): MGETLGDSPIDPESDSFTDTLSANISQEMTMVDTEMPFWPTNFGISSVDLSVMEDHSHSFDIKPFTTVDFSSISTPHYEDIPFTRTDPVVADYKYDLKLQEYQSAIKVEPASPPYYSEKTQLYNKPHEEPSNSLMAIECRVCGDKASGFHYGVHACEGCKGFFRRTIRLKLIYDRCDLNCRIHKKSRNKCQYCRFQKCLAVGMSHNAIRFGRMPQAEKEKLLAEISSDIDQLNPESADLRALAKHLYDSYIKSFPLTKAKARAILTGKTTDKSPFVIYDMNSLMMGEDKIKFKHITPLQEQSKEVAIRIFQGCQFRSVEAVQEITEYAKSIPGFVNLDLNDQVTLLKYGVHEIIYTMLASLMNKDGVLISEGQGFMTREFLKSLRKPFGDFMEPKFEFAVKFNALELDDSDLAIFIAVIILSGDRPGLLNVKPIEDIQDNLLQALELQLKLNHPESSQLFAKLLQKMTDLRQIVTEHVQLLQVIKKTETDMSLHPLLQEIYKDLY
Method in brief: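 Transient transfection of HepG2 with GAL4-UAS-driven reporter units; chemical dosing 24 h; total RNA → oligo(dT) RT → PCR with reporter primers → 6-FAM primer extension → HpaI digest 2 h 37 C → capillary electrophoresis. Positive direction vs DMSO.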

[6] = target: Nuclear receptor subfamily 1 group I member 2 (Homo sapiens) (UniProt O75469); experiment: ATG_PXR_TRANS: Attagene TRANS-FACTORIAL HepG2 Assay for human Pregnane X Receptor (PXR) (AID 2283008)
Sequence of Nuclear receptor subfamily 1 group I member 2 (Homo sapiens) (O75469 whole entry, looked up, the tested form may be a part): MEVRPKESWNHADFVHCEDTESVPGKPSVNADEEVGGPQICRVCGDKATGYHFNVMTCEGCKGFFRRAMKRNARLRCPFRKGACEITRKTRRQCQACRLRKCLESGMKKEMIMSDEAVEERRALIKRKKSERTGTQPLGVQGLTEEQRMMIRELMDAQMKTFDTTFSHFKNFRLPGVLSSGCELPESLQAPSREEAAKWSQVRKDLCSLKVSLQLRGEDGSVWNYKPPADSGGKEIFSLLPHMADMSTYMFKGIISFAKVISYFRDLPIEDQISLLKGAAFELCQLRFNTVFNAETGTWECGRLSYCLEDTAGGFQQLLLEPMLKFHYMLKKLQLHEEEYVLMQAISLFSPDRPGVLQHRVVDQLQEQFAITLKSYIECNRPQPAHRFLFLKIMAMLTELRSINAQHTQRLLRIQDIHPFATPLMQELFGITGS
Method in brief: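 Measures mRNA induction of a GAL4-UAS-driven reporter in human HepG2 cells transiently expressing PXR fused to Gal4, following 24 h treatment. DMSO served as negative control and baseline.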

[7] = target: human RAR-related Orphan Receptor gamma (RORg), RORC (gene 6097) (UniProt P51449); experiment: ATG_RORg_TRANS: Attagene TRANS-FACTORIAL HepG2 Assay for human RAR-related Orphan Receptor gamma (RORg) (AID 2283011)
Sequence of human RAR-related Orphan Receptor gamma (RORg), RORC (gene 6097) (P51449 whole entry, looked up, the tested form may be a part): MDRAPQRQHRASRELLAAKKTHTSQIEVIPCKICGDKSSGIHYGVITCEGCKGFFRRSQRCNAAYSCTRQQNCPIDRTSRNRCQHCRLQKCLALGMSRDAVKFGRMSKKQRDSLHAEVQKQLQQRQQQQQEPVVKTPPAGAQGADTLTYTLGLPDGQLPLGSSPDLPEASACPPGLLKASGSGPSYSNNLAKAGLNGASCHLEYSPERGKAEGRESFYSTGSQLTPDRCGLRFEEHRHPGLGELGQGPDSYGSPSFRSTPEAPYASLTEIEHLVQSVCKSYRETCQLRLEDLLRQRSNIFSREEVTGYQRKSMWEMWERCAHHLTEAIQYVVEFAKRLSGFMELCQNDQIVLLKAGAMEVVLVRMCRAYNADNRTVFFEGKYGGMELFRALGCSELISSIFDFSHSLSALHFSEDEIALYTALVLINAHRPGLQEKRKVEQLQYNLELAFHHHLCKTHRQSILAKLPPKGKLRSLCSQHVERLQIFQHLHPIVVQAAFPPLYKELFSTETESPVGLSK
Method in brief: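 Readout: reporter transcript induction (RT-PCR, fluorescent primer extension, capillary electrophoresis) after 24 h compound exposure of transiently transfected HepG2 cells carrying a RORg-Gal4 chimera and GAL4-UAS reporters; DMSO served as baseline, with increasing signal fitted.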

[8] = target: human Retinoic Acid Receptor beta (RARb), RARB (gene 5915) (UniProt P10826); experiment: ATG_RARb_TRANS: Attagene TRANS-FACTORIAL HepG2 Assay for human Retinoic Acid Receptor beta (AID 2283004)
Sequence of human Retinoic Acid Receptor beta (RARb), RARB (gene 5915) (P10826 whole entry, looked up, the tested form may be a part): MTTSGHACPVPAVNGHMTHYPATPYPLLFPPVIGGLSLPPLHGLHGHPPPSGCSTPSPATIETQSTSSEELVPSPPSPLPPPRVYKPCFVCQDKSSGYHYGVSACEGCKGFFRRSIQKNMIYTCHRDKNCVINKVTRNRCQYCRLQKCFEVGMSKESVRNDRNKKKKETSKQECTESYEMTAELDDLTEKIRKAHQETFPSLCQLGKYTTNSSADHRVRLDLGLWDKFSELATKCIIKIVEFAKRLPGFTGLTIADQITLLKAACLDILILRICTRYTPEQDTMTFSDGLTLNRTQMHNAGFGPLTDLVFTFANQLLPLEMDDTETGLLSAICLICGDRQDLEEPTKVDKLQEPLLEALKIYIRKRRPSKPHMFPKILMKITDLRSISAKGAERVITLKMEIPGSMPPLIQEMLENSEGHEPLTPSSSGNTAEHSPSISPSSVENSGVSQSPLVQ
Method in brief: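 HepG2 cells transiently transfected with multiplexed GAL4-UAS reporter units expressing chimeric NR–Gal4 fusions; 24 h compound exposure. Reporter mRNA quantified by RT-PCR, 6-FAM labelling, HpaI digestion and capillary electrophoresis; gain-of-signal fitted against DMSO baseline.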

[9] = target: Retinoic acid receptor alpha (Homo sapiens) (UniProt P10276); experiment: ATG_RARa_TRANS: Attagene TRANS-FACTORIAL HepG2 Assay for human Retinoic Acid Receptor alpha (RARa) (AID 2283005)
Sequence of Retinoic acid receptor alpha (Homo sapiens) (P10276 whole entry, looked up, the tested form may be a part): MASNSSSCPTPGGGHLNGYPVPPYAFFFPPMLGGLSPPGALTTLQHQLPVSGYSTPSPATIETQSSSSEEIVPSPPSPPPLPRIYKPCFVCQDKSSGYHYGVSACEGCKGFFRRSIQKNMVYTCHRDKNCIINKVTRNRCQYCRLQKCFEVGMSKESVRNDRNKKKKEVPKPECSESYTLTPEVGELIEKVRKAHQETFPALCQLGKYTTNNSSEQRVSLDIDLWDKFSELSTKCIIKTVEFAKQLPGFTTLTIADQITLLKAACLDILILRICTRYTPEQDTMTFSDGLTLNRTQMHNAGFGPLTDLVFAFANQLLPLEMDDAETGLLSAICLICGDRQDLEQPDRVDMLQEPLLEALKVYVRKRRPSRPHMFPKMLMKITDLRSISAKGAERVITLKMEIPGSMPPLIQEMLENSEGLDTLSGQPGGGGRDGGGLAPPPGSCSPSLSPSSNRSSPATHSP
Method in brief: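 HepG2 transiently transfected with multiplex GAL4-UAS reporter units including a human RARa–GAL4 chimera; 24 h compound exposure. Reporter mRNA quantified by RT-PCR, 6-FAM labeling and capillary electrophoresis; gain of signal versus DMSO.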

[10] = target: human RAR-related Orphan Receptor beta (RORb), RORB (gene 6096) (UniProt Q92753); experiment: ATG_RORb_TRANS: Attagene TRANS-FACTORIAL HepG2 Assay for human RAR-related Orphan Receptor beta (RORb) (AID 2283010)
Sequence of human RAR-related Orphan Receptor beta (RORb), RORB (gene 6096) (Q92753 whole entry, looked up, the tested form may be a part): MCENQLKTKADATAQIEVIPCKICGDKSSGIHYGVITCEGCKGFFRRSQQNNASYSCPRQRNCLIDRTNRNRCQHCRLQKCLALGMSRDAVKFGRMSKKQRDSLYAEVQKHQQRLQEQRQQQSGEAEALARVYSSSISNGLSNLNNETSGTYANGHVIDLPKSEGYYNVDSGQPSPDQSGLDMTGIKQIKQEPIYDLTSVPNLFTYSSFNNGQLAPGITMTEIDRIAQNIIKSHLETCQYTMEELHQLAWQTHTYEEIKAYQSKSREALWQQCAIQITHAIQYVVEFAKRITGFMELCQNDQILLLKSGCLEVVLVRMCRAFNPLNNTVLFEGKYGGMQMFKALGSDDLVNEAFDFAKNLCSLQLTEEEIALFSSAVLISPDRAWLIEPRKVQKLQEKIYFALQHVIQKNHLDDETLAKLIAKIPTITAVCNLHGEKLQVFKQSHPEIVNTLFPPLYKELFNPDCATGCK
Method in brief: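 HepG2 cells transiently transfected with GAL4-UAS reporter units expressing chimeric NR-Gal4 protein; reporter mRNA measured 24 h after dosing by RT-PCR, 6-FAM labelling and capillary electrophoresis. Gain-of-signal fitted relative to DMSO baseline.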

[11] = target: Retinoic acid receptor RXR-alpha (Homo sapiens) (UniProt P19793); experiment: ATG_RXRa_TRANS: Attagene TRANS-FACTORIAL HepG2 Assay for human Retinoid X Receptor alpha (RXRa) (AID 2283012)
Sequence of Retinoic acid receptor RXR-alpha (Homo sapiens) (P19793 whole entry, looked up, the tested form may be a part): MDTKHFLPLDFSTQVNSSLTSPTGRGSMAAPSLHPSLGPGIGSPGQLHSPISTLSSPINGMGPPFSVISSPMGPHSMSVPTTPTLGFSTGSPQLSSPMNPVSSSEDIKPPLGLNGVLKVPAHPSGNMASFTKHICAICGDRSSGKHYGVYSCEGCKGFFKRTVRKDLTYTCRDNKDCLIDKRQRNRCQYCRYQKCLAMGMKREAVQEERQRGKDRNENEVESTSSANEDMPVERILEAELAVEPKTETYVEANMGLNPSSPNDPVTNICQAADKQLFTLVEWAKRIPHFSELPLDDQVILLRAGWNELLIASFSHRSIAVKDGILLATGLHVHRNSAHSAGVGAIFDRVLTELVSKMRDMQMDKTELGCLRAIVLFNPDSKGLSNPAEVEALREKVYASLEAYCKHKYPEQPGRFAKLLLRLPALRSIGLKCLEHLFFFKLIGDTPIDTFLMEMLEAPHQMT
Method in brief: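 HepG2 cells transiently transfected with GAL4-UAS reporter units and chimeric RXRa-Gal4 protein, treated 24 h. Reporter mRNA measured by RT-PCR, fluorescent labelling, HpaI digestion and capillary electrophoresis. Induction fitted against DMSO.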

[12] = target: human Retinoid X Receptor beta (RXRb), RXRB (gene 6257) (UniProt P28702); experiment: ATG_RXRb_TRANS: Attagene TRANS-FACTORIAL HepG2 Assay for human Retinoid X Receptor beta (RXRb) (AID 2283013)
Sequence of human Retinoid X Receptor beta (RXRb), RXRB (gene 6257) (P28702 whole entry, looked up, the tested form may be a part): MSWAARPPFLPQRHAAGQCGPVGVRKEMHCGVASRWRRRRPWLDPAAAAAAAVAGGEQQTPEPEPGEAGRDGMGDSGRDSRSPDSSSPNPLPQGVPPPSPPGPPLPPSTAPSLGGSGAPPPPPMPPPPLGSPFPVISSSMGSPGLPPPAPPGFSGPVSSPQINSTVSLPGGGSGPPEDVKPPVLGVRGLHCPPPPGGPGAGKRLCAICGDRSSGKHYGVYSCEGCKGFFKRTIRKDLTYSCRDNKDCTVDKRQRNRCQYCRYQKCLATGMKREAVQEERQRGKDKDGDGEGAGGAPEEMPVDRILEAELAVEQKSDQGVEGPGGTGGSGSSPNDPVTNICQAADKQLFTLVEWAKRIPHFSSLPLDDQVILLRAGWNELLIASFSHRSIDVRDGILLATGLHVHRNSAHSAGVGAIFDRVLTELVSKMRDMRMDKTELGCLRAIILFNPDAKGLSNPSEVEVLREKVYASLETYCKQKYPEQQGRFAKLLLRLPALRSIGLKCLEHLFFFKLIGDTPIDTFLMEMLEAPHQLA
Method in brief: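 HepG2 cells were transiently transfected with multiplexed GAL4-UAS reporters and a chimeric RXRb-Gal4 construct, then exposed for 24 h. Reporter mRNA was quantified by RT-PCR, FAM labeling, HpaI digestion and capillary electrophoresis; gain of signal was scored against DMSO.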

[13] = target: human Peroxisome Proliferator-activated Receptor delta (PPARd), PPARD (gene 5467) (UniProt Q03181); experiment: ATG_PPARd_TRANS: Attagene TRANS-FACTORIAL HepG2 Assay for human Peroxisome Proliferator-activated Receptor delta (PPARd) (AID 2283002)
Method in brief: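 HepG2 cells transiently transfected with GAL4-UAS multiplexed reporter units driven by exogenous chimeric NR-GAL4 proteins; 24 h compound exposure. Reporter mRNA measured by RT-PCR, 6-FAM primer extension, HpaI digestion and capillary electrophoresis; gain of signal fitted relative to DMSO.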

[14] = target: human Retinoic Acid Receptor gamma (RARg), RARG (gene 5916) (UniProt P13631); experiment: ATG_RARg_TRANS: Attagene TRANS-FACTORIAL HepG2 Assay for human Retinoic Acid Receptor gamma (RARg) (AID 2283009)
Method in brief: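 HepG2 transiently transfected with GAL4-UAS reporter units and chimeric NR-Gal4 constructs; 24 h compound exposure. Reporter mRNA quantified by RT-PCR, FAM labeling, HpaI digestion and capillary electrophoresis; gain-of-signal versus DMSO.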

Measured: AC50

CCCCC(CC)C(=O)Cl (stereo not drawn)
inactive: [1] | [2] | [3] | [4] | [5] | [6] | [7]

CN(CCCC(O)c1cccnc1)N=O (stereo not drawn)
inactive: [1] | [2] | [3] | [4] | [8] | [9] | [5] | [6] | [10] | [7] | [11] | [12]

Cc1cc(SCc2sc(-c3ccc(C(F)(F)F)c(F)c3)nc2C)ccc1OCC(=O)O
inactive: [1] | [11] | [12]
active: [2] 15.6 µM | [3] 47.1 µM | [4] 0.201 µM | [5] 0.887 µM | [6] 2.05 µM

N#Cc1ccccc1N
inactive: [1] | [2] | [3] | [4] | [8] | [9] | [6] | [10] | [7]

OCC(c1ccc(Cl)cc1)c1ccc(Cl)cc1
inactive: [3] | [11] | [12]
active: [1] 43.6 µM | [2] 57.9 µM | [4] 55 µM | [5] 39.2 µM | [6] 20.1 µM

CCOc1ccc(N)cc1
inactive: [1] | [2] | [3] | [4] | [8]

CCN(CCO)CCO
inactive: [1] | [2] | [3] | [4] | [9]

Cc1cc(Cl)ccc1OCCCC(=O)O
active: [12] 27.7 µM
inactive: [1] | [2] | [3] | [4] | [8] | [9] | [14] | [7] | [11]

O=C(O)COc1ccc(Cl)cc1
inactive: [1] | [2] | [3] | [4] | [13] | [5] | [11] | [12]

c1ccc2c(c1)Oc1ccccc1O2
inactive: [2] | [3] | [4] | [8] | [6] | [10] | [7] | [11] | [12]
active: [1] 35.4 µM

Cc1cccc(C)c1NC(=O)CN1CCCC1=O
inactive: [1] | [2] | [3] | [4] | [8] | [5] | [6] | [11]
